The campaign covered roughly 330,000 compounds. About 1,400 (0.42%) were called active. The full list was thinned out, with actives kept by preference. Values without a mark were called inactive.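 The calls were made as follows: active = plate passing quality check with inhibition over a set limit, or well fluorescence over plate mean plus 4 SD; inactive = the rest.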

The inhibition is the change of the read-out against control, counted positive when it falls.

The test can be described thus: inhibitors of Candida efflux pumps in yeast, primary screen, S. cerevisiae, Nile Red, multiplex (AID 485275).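 Also: Nile Red retained in pooled yeast measured as flow cytometry median fluorescence; 0% = buffer negative control and 100% = Enniatin B positive control; higher means more Nile Red kept so more efflux inhibition.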 The conditions noted are these: S. cerevisiae Candida pump triplex, at 10 µM, stronger effect = higher value.
Take `CSCCC(NC(=O)COc1ccccc1)C(=O)OCC(=O)c1cc2ccccc2o1` (stereo not given): the inhibition was -0.18%.
In the case of `CCCCOc1ccc(C(=O)NCC(=O)OCC(=O)c2c(N)n(C)c(=O)n(C)c2=O)cc1` it was 0.65% (active); in that of `Cc1ccc(C(=O)O)cc1N1C(=O)CCCC1=O`, -0.14%; in that of `Fc1cnc(N2CCOCC2)nc1NCc1ccccc1`, -0.13%.
In the case of `Cc1ccc(C(=O)Nc2ccn(C)n2)cc1` it was -0.02%.
Consider `O=C(Nc1ccc(NC(=O)c2cccs2)cc1)c1ccc2ccccc2c1`, for which the inhibition was 1.22% (active).
Next, `CCN(C(=O)CSc1nnc(-c2ccc(OC(F)F)cc2)n1N)C1CCS(=O)(=O)C1` (stereo not given): 0.02%; `CCc1ccc(/C=N/NC(=O)c2ccc(OC3CCCC3)cc2)s1`: -0.12%; `CC(=O)c1ccc(N2CCN(C(=O)C3CCN(S(=O)(=O)c4ccc5c(c4)CC(C)N5C(=O)C4CC4)CC3)CC2)cc1` (stereo not given): 40.5% (active).
Next, `CN(C)c1ccc(/C=N/NC(=O)c2ccc(Cn3cc(Br)cn3)o2)cc1`: -0.5%; `O=C(Cc1ccccc1Cl)N1CCN(c2ccccn2)CC1`: -0.02%.
For the molecule `CC(/C=C/c1ccco1)=N/NC(=O)C1COc2ccccc2O1` (stereo not given), the inhibition is 0.12%.
For the molecule `CC(/C=C/c1ccccc1)=N\NC(=O)C1CC1(C)c1ccccc1` (stereo not given), the inhibition is 2.26% (active).
In the case of `Cc1c(CCO)sc[n+]1CC(=O)OC12CC3CC(CC(C3)C1)C2` it was -0.46%.
For the molecule `CC(=O)N1CCN(CC(C)(C)NS(=O)(=O)c2ccc(C)cc2)CC1`, the inhibition was 0.16%.
Next, `Cc1ccccc1NC(=O)CSC(=O)c1ccccc1`: -0.08%; `CCOC(=O)CNC(=O)CSc1nnnn1-c1cc(C)ccc1C`: 0.92% (active); `Cn1nnnc1SCC(=O)Nc1ccccc1C(=O)NC1CC1`: 0%.
For the molecule `O=C(O)c1cc(Cl)c(Cl)cc1C(=O)Nc1cccc2ncccc12`, the inhibition is -0.06%.
In the case of `Cc1nnc(SCC(=O)NC(=O)NC2CCCC2)n1N` it was 0.12%; in that of `Cc1ccc(C)c(NC(=O)c2ccc(OC(=O)c3ccco3)cc2)c1`, 0.04%.
In the case of `COc1ccc(OCC(=O)NNC(=O)C2CCC2)cc1` it was 0.28%; in that of `COc1ccccc1CSc1ncc(-c2ccc([N+](=O)[O-])cc2)[nH]1`, 18.3% (active); in that of `CCCn1c2ccccc2c2cnn(CC(=O)NCCCN3CCCCC3CC)c(=O)c21` (stereo not given), 0.02%.
For the molecule `COc1ccccc1NC(=O)[C@H](COCc1ccccc1)NC(=O)OC(C)(C)C`, the inhibition was -0.12%.
Take `CN1CCN(Cc2c(C(=O)N3CCc4ccccc4C3)nc3ccc(Cl)cn23)CC1`: the inhibition is 0.16%.
Next, `CCCCN1C(=O)/C(=C/C=C2/C=Cc3ccccc3N2CC)SC1=S`: 1% (active); `COc1ccc(/C=C(\C#N)c2c[nH]c3ccccc23)cc1`: 0.35%; `Cc1ccc(C(=O)NCC(=O)OCc2nnc(-c3ccccc3)o2)cc1`: 0.08%.
Next, `CCC(=O)Nc1ccc(S(=O)(=O)Nc2c(NC)c3ccccc3oc2=O)cc1`: 0.02%; `Cc1ccc2c(C)c(C(=O)N(C)Cc3ccncn3)oc2c1C`: 1.25%; `Cc1cc(C(=O)NC2CC(C)(C)Cc3c2cnn3-c2ccccc2)n[nH]1` (stereo not given): 0.03%.
Next, `O=C(CSc1nnc(-c2cnccn2)n1Cc1ccco1)c1ccc(Cl)c(Cl)c1`: -0.1%; `O=C1NC(=O)C2C1C(c1ccc([N+](=O)[O-])cc1)=NN2Cc1ccccc1` (stereo not given): 1.09% (active).
`O=C(Nc1nccs1)c1cc(S(=O)(=O)N2CCOCC2)c(Cl)cc1Cl`: the inhibition is -0.05%.
Next, `Nc1ccc2nc3c(=O)[nH]c(=S)[nH]c3nc2c1`: 0.97% (active); `O=C(c1cc(-c2ccco2)nc2ccccc12)N(Cc1nnc(-c2ccc(Cl)cc2)o1)C1CC1`: 0.11%.
With `CCOCCCn1c(NN)nc2ccccc2c1=O`, the inhibition is 0.04%.
Turning to `O=C(Cc1ccc(Br)cc1)NCCN1CCOCC1`, the inhibition is -0.17%.
In the case of `C=CCC[C@@H](Cc1ccc(F)cc1)C(=O)OC[C@H](Cc1c[nH]c2ccccc12)NC(=O)[C@@H](CC=C)CC(=O)N(CCO)Cc1ccccc1` it was 149% (active); in that of `CCOc1ccc(NC(=O)c2cccc3c2C(=O)N(CC2CCCO2)C3)cc1` (stereo not given), 0.06%.
In the case of `O=C(CCc1c[nH]c2ccccc12)NCCOc1ccccc1` it was -0.08%; in that of `Brc1cnc2ccccc2c1N1CCCCC1`, 0.04%.
As to `CCCSc1ccc([C@H]2N[C@@](Cc3ccccc3)(C(=O)OC)[C@H]3C(=O)N(C)C(=O)[C@@H]23)cc1`, the inhibition was 0.02%.
With `O=C(N/N=C\c1cc2c(cc1Cl)OCO2)c1ccc(Br)s1`, the inhibition was 0.06%.
In the case of `Cc1ccc(NC(=O)COC(=O)C2C3CC4OC(=O)C2C4C3)cc1Cl` (stereo not given) it was 0.04%.
With `CC1CC(=NNC(=O)C2COc3ccccc3O2)CC(C)(C)C1` (stereo not given), the inhibition is -0.31%.
As for `CCOC(=O)c1c(NC(=S)NC(=O)c2ccco2)sc2c1CCCC2`, the inhibition is 1.02% (active).
In the case of `CC12CCC(C(=O)N(NC(=O)c3ccccc3O)C1=O)C2(C)C` (stereo not given) it was -0.08%.
Next, `COc1cccc(NC(=O)CN(C)C(=O)/C=C/c2cc(OC)ccc2OC)c1`: 15.2% (active).
Consider `Cn1c(=O)c2c(nc(N3CCCCCC3)n2CC(O)COc2ccc(Cl)cc2)n(C)c1=O` (stereo not given), for which the inhibition is 0.11%.
In the case of `CCn1c(SCc2ccccc2)nc2cc(OC)c(OC)cc2c1=O` it was -0.05%; in that of `COc1ccc(S(=O)(=O)N2CCCCCC2)cc1C(=O)N(C)Cc1cccc(OC)c1OC`, 0.1%; in that of `CN(c1ccccc1)c1ccc(/C=c2\s/c(=C(/C#N)C(=O)C(C)(C)C)n(Cc3ccco3)c2=O)cc1`, 7.32% (active).
In the case of `CCCCC(NS(=O)(=O)c1ccc(C)cc1)C(=O)Oc1ccc2c3c(c(=O)oc2c1)CCC3` (stereo not given) it was 0.09%; in that of `O=C(/C=C/c1ccc([N+](=O)[O-])cc1)NCCSCc1ccco1`, 0.15%; in that of `Fc1ccccc1C(c1nnnn1Cc1ccc2c(c1)OCO2)N1CCN(Cc2ccccc2)CC1` (stereo not given), -0.02%.
In the case of `CCCN1CNC(=S)N(CCc2ccccc2)C1` it was -0.07%.
Regarding `Cc1nn(C)cc1C(=O)c1ccccc1`, the inhibition is -0.06%.
Next, `Cc1ccc(N2CCN(c3ccc(C)cc3)C2c2ccccn2)cc1`: 0.22%.

(Values after PubChem BioAssay AID485275 (NMMLSC, 2010).)
